According to the supplement of paper PMC12340860:
± gives the standard deviation of the averaged measurements.

system: Caenorhabditis elegans infected with Nematocida parisii; assay: progeny production of N. parisii-infected C. elegans relative to uninfected control; higher = stronger inhibition of microsporidia infection (rescue of reproduction); conditions: 60 µM; incubation time 5 days; spore dose (spores/uL): 18000
Procedure: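 C. elegans N2 L1 larvae (100 per well, 96-well plate, K-medium with 5x E. coli OP50, 1% DMSO) were infected with Nematocida parisii spores (18,000 spores/uL) that had been pre-incubated for 1 h with each BU-CMD library compound at 60 uM. Plates were incubated 5 days at 21 C with shaking. Progeny were stained with rose bengal, scanned on a flatbed scanner and counted with WorMachine. Progeny number is expressed as % of uninfected DMSO controls on the same plate; three biological replicates per compound; hits were compounds with at least 60% progeny production.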

SMILES	progeny production [%]
COC(=O)C1=C(C)N(CCc2cc(OC)c(OC)c(OC)c2)C(=O)N[C@H]1c1ccccc1	38.1 ± 18
COc1ccc(C2=CC3=C(Br)C(=O)C(C)(O)C(=O)C3=CO2)cc1 (centres undefined)	80.6 ± 13
CC(=O)[C@@H]1[C@@H](C)N(Cc2ccccc2)C(=O)N[C@H]1c1cccc(C(F)(F)F)c1	33.2 ± 12
C=C(C)C[C@@H](O)COc1cc2c(cc1C1(c3cc4c(cc3OC[C@H](O)CC(=C)C)OCO4)C(=O)Nc3cc(F)ccc31)OCO2	20.5 ± 11
